HP1b chromo inh – HTS for Inhibitors of HP1-beta Chromodomain Interactions with Methylated Histone Tails | AlphaScreen HP1-beta / biotin-H3K9me3 peptide binding | Potency, µM (top dose mostly 114 µM), actives largely listed as inhibitors | 390,000 compounds, 0.56% hits; note: nearly all actives have a fitted effect of over 70% in size
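HP1-beta protein (50 nM final) preincubated 30 min at room temperature with biotinylated H3(1-18)K9me3 peptide (50 nM) in PBS pH 7.4, 0.01% Tween-20, then compound added for 30 min. AlphaScreen streptavidin donor/nickel chelate acceptor beads (10 ug/mL final), 30 min dark, luminescence read.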
G9a block – qHTS Assay for Inhibitors of Histone Lysine Methyltransferase G9a | Histone-lysine N-methyltransferase EHMT2 (Homo sapiens), Q96KQ7 | G9a H3K9 monomethylation, AlphaScreen, 2 h | Potency, µM (titrated, usually from 102 µM), hits mostly inhibitors | 350,000 compounds, 8.8% hits | AID 504332, 2011; note: nearly all actives have a fitted effect of over 75% in size
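Enzyme 20 nM + cpd, 15 min RT; add b-H3K9 pep 500 nM / SAM 20 uM; 2 h RT; anti-H3K9me1 Ab 0.5 ug/mL + SA donor / anti-rabbit acceptor beads 20 ug/mL each, 10 min; AlphaScreen read.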
Sfp PPTase inh – qHTS Assay for Inhibitors of Bacillus subtilis Sfp phosphopantetheinyl transferase (PPTase); 4'-phosphopantetheinyl transferase ffp (Bacillus subtilis), Q9F4F7; Biochemical Sfp PPTase activity, qHTS; Potency, µM, most hits filed as inhibitors; 310,000 compounds, 3.5% hits; AID 1490, 2009;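 note: the enzyme is Sfp with the accession as filed and its product quenches rhodamine fluorescence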
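Fluorescence-quenching assay with 15 nM Sfp, 5 uM rhodamine-CoA and 12.5 uM BHQ-2-labelled ybbR peptide in pH 7.6 Hepes/MgCl2 buffer. Enzyme was pre-incubated with compound for 15 min at room temperature. Rate was taken from the 30-min fluorescence change (525/598 nm).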
JMJD2A Tudor inh – qHTS Assay for Inhibitors of JMJD2A-Tudor Domain | 390,000 compounds, 4.4% hits | Potency, µM (top dose mostly 114 µM), usual class: inhibitors | AlphaScreen JMJD2A-Tudor / H3K4me3 peptide binding; note: nearly all actives have a fitted effect of over 50% in size
Target sequence (O75164 whole entry, looked up, the tested form may be a part): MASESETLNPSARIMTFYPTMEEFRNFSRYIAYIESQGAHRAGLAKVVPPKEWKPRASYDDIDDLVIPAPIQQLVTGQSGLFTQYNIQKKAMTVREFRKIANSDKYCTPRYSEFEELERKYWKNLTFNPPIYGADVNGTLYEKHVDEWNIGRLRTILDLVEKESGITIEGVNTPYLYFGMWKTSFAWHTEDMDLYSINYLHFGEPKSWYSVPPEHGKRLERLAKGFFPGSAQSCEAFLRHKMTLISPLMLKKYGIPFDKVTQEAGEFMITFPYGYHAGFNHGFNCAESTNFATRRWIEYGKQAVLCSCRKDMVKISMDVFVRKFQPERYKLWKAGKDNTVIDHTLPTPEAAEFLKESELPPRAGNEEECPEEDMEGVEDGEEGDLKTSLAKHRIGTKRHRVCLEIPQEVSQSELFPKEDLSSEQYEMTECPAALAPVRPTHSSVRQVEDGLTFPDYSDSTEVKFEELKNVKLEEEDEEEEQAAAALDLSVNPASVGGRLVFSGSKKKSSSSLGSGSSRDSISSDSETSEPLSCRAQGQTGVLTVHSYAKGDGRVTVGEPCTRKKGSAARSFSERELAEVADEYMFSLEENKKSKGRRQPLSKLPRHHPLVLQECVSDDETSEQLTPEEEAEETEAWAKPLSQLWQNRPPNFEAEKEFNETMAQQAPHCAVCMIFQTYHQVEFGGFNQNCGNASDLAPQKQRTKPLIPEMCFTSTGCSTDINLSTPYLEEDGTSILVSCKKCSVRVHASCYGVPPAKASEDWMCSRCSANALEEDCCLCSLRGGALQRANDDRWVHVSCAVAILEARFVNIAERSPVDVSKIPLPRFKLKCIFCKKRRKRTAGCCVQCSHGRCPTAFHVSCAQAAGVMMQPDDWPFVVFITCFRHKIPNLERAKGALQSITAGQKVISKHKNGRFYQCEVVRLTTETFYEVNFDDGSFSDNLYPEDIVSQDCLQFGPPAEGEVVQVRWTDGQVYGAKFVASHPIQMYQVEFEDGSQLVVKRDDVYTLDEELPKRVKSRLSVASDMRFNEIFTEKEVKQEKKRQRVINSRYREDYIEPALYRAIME
BAZ2B inh – qHTS Assay for Inhibitors of BAZ2B; AlphaScreen BAZ2B-H3K14Ac peptide displacement; Potency, µM (series often up to 114 µM), most hits filed as inhibitors; 360,000 compounds, 4.4% hits; AID 504333, 2011; note: nearly all actives have a fitted effect of over 60% in size
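BAZ2B (50 nM) with biotin-H3(5-23)K14Ac peptide (50 nM) in PBS pH 7.4, 0.01% Tween-20, preformed 30 min, then compound 30 min at room temperature; top concentration 110uM. AlphaScreen streptavidin donor/nickel chelate acceptor beads (10 ug/mL final), 20 min dark, signal read.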
TDP1 inh – qHTS Assay for Inhibitors of Tyrosyl-DNA Phosphodiesterase (TDP1); 350,000 compounds, 0.28% hits; AID 485290, 2010; Potency, µM (highest dose often 130 µM), most hits filed as inhibitors; recombinant TDP1, AlphaScreen DNA substrate cleavage; note: nearly all actives have a fitted effect of over 40% in size
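Here, a 5' biotin and 3' phosphotyrosine-FITC DNA oligonucleotide reports Tdp1 activity: intact substrate bridges AlphaScreen beads, while cleavage leaves a 3' phosphate and drops signal. All incubations at room temperature.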
Large screens that a line does not name were inactive. Only some compounds are listed: those with a hit (about 12% of all), similar ones and a draw of the others. Calls come from the whole dose curve; as a rule, active = well fitted curve in the direction sought with a large enough effect; inconclusive = small, poorly fitted or top-dose-only effect, or another doubt; inactive = no such curve, though single readings can be large; an effect the other way counts as inactive or inconclusive.

CCOc1cc(C(=S)N2CCOCC2)cc(Br)c1OS(=O)(=O)c1ccccc1	G9a block 28.2µM, Sfp PPTase inh 79.4µM (no result: TDP1 inh)
O=C1CC(Sc2ncccn2)C(=O)N1c1ccccc1 (centres undefined)	G9a block inconclusive
C#CCOCCOCCOCCNc1nc(N2CCN(C(=O)[C@H](CCCCN)n3cc(CCCC)nn3)CC2)nc(N2CCN(C(=O)[C@H](CCCCN)n3cc(CCCC)nn3)CC2)n1	G9a block 40µM, JMJD2A Tudor inh inconclusive, BAZ2B inh inconclusive
Cc1ccc(Cl)cc1NC(=O)COC(=O)CCN1C(=O)C2CC=CCC2C1=O (centres undefined)	none (no result: G9a block, Sfp PPTase inh, BAZ2B inh)
CCN1C(=O)[C@@H]2[C@@H](c3ccc(-c4cccc(Cl)c4)c(OC)c3)N3CCCC[C@@]3(C(=O)OC)[C@@H]2C1=O	none (no result: Sfp PPTase inh)
CCOC(=O)c1c(NC(=O)CC)sc(C(C)=O)c1C	G9a block 25µM, Sfp PPTase inh 40µM, BAZ2B inh inconclusive
CC(=O)N(Nc1ccccc1)c1ccccc1	none (no result: TDP1 inh)
CN(Cc1ccccc1)C(=O)CSc1nc2ccsc2c(=O)n1-c1ccc(F)cc1	none (no result: Sfp PPTase inh)
COc1ccc(C2C(C(=O)c3ccc(C)o3)=C(O)C(=O)N2c2cc(C)on2)cc1OC (centres undefined)	G9a block inconclusive, JMJD2A Tudor inh inconclusive
CC1CCc2c(sc3ncnc(SCC(=O)Nc4ccc(C(=O)O)cc4)c23)C1 (centres undefined)	none (no result: TDP1 inh)
Cc1nn(CC(=O)NCCN2CCOCC2)c(=O)c2cc3sccc3n12	none
Cc1ccc([N+](=O)[O-])cc1NC(=S)NC(=O)c1c(Cl)cnn1C	Sfp PPTase inh 45µM (no result: G9a block)
COC(=O)C1CC(O)CN1S(=O)(=O)c1cccs1 (centres undefined)	none
CC(C)(C)[C@H]1COC(=O)CC/C=C\C[C@H](CC(=O)N(CCO)Cc2ccccc2)C(=O)N1	none (no result: G9a block, Sfp PPTase inh, BAZ2B inh)
Cc1cccc(CCNS(=O)(=O)c2ccc3c(c2)NC(=O)CS3)c1	BAZ2B inh inconclusive (no result: G9a block)
CC(C)Nc1nc(C#N)nc(Nc2ccccc2)n1	none (no result: HP1b chromo inh, G9a block, Sfp PPTase inh, BAZ2B inh)
COc1cccc(/C=C2/SC(=O)N(CC(=O)N3CCc4ccccc4C3)C2=O)c1OCC(=O)O	Sfp PPTase inh 56µM
Cc1sc(C2C(C#N)=C(N)N(c3ccc(Cl)cc3)C3=C2C(=O)CCC3)cc1CN1CCOCC1 (centres undefined)	BAZ2B inh inconclusive (no result: Sfp PPTase inh)
O=C(CCC(=O)c1ccc(Oc2ccccc2)cc1)Nc1cccc(Cl)c1Cl	none (no result: TDP1 inh)
CCCS(=O)(=O)N1CCN(Cc2ccccc2OCC)CC1	HP1b chromo inh inconclusive, G9a block inconclusive, JMJD2A Tudor inh 2.8µM, BAZ2B inh inconclusive
CN(C)c1ccc(C=c2c3ccccc3n3c2cc(-c2ccccc2)[n+]3C)cc1	HP1b chromo inh 50.1µM, JMJD2A Tudor inh 31.6µM (no result: G9a block, Sfp PPTase inh, BAZ2B inh, TDP1 inh)
CCN1C(=O)[C@@H]2C(C(=O)c3cnccn3)=NN[C@@H]2C1=O	JMJD2A Tudor inh 44.7µM (no result: G9a block)
Fc1ccc(OCCOCCN2CCNCC2)cc1	G9a block inconclusive
COCCN(C)Cc1cn(-c2ccc(F)cc2F)nc1-c1ccccc1C	Sfp PPTase inh 89µM, TDP1 inh inconclusive (no result: G9a block)
CCCCCc1cc(=O)oc2c(C(CCN3CCCCC3)c3ccc4c(c3)OCO4)c(OC)cc(OC)c12 (centres undefined)	Sfp PPTase inh 56.2µM, JMJD2A Tudor inh 44.7µM, BAZ2B inh inconclusive (no result: TDP1 inh)
O=C(O)CCCN1C(=O)/C(=C\c2ccco2)SC1=S	HP1b chromo inh inconclusive, G9a block 45µM, Sfp PPTase inh 18µM, JMJD2A Tudor inh 79µM, BAZ2B inh inconclusive, TDP1 inh 22µM
COC(=O)NC(/C(C(=O)OC)=C(\C)NCc1ccccc1)c1ccccc1 (centres undefined)	none (no result: HP1b chromo inh, G9a block, JMJD2A Tudor inh, BAZ2B inh)
COc1cc(C2NC(C(=O)O)CS2)ccc1OCc1ccccc1C#N (centres undefined)	G9a block 20µM, Sfp PPTase inh 18µM (no result: HP1b chromo inh, JMJD2A Tudor inh)
Brc1cccc(CN2CCN(c3ncccn3)CC2)c1	HP1b chromo inh inconclusive, G9a block 10µM, JMJD2A Tudor inh 20µM, BAZ2B inh inconclusive (no result: TDP1 inh)

Screening results: PubChem BioAssay, National Center for Advancing Translational Sciences (NCATS)
